Screening data (PubChem)
KB-V1 cytotox – kills drug-selected multidrug resistant KB-V1 cells. 400,000 tested, 3.4% active. KB-V1 MDR cells viability, CellTiter-Glo, 72 h. Potency, µM (doses to about 46.1 µM), usual class: cytotoxic; note: % is set by controls: 0 for no effect and ±100 for the full control effect; nearly all actives have a fitted effect of over 60% in size
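KB-V1, DMEM (no phenol red) + 10% FBS; cpd pin-transferred, titration series; 72 h, 37 degrees C; CellTiter-Glo, luminescence. Data normalized, curve-fit.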
SW480 rereplic – DNA re-replication induction in SW480 cells. AID 624297. Potency, µM (series often up to 46.1 µM), inactives show at the top dose re-replication activation, actives largely listed as activators. SW480 DNA re-replication, Hoechst DNA content imaging, 48 h. 340,000 tested, 1.8% active; note: % of control where 0% means no effect; nearly all actives have a fitted effect of over 55% in size
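Treated cells incubate 48 hr (37 C, 5% CO2), are stained 40 min with Hoechst, and nuclear fluorescence is enumerated; a rise in nuclei with high DNA signal marks re-replication.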
HT1080NT lethal – kills 2HG-producing HT-1080-NT fibrosarcoma cells; HT-1080-NT fibrosarcoma viability, CellTiter-Glo ATP luminescence, 48 h; Potency, µM (titrated, usually from 46.1 µM), without a hit: at the highest dose activity, negative = less viability, most hits filed as cytotoxic; 360,000 tested, 1.6% active;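 note: NT is the 2HG producing partner of a matched IDH1 knockdown line; 0% = DMSO-treated cells and -100% = media-only wells without cells; nearly all actives have a fitted effect of over 55% in size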
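Read-out is CellTiter-Glo luminescence after 10 minutes at room temperature, following 48 hours' compound treatment of HT-1080-NT cells (750 cells/well, RPMI, 5% FBS, 37 degrees C).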
MCF10A rereplic – DNA re-replication induction in MCF 10a cells | Potency, µM (series often up to 46.1 µM), inactives show top-dose activity, positive = re-replication, hits mostly activators | AID 624296 | MCF 10A DNA re-replication, Hoechst nuclear intensity, 48 h | 350,000 tested, 2.9% active; note: % of control where 0% means no effect; nearly all actives have a fitted effect of over 50% in size
KB-3-1 cytotox – KB-3-1 parental cell cytotoxicity. Potency, µM (top dose mostly 46.1 µM), hits mostly cytotoxic. KB-3-1 viability, CellTiter-Glo ATP luminescence, 72 h. 400,000 tested, 1.4% active; note: % is set by controls: 0 for no effect and ±100 for the full control effect; nearly all actives have a fitted effect of over 60% in size
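Cytotoxicity measured as CellTiter-Glo luminescence after 72 h at 37 C. Compound titrations were pinned onto drug-naive KB-3-1 parental adenocarcinoma cells grown in DMEM with 10% FBS, and normalized data fitted to concentration-response curves.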
HT1080 IDH1KD tx – toxicity to HT-1080 IDH1 knockdown cells (counter line); HT-1080 IDH1 knockdown viability, ATP luminescence, 48 h; Potency, µM (highest dose often 46.1 µM), for the others: at the highest dose activity, negative = toxicity, usual class: cytotoxic; 360,000 tested, 2% active; AID 686971;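 note: 0% = DMSO wells and -100% = cell-free medium wells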
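HT-1080-IDH1KD cells (IDH1 knocked down), 750/well in RPMI with 5% FBS, treated with compound 48 h at 37 degrees C. Viability by CellTiter-Glo luminescence, normalised to DMSO and no-cell wells; concentration-response curves classed.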
An asterisk follows results filed as active; i = inactive; ? = inconclusive; / = no result shown. The list is not random: actives were taken first. Their share in the collection is about 7.9%. Calls come from the whole dose curve; as a rule, active = well fitted curve in the direction sought with a large enough effect; inconclusive = small, poorly fitted or top-dose-only effect, or another doubt; inactive = no such curve, though single readings can be large; an effect the other way counts as inactive or inconclusive. Potency is the fitted concentration of half-maximal effect.

SMILES	KB-V1 cytotox	SW480 rereplic	HT1080NT lethal	MCF10A rereplic	KB-3-1 cytotox	HT1080 IDH1KD tx
COc1ccc(-c2sc(C(=O)c3ccc(Cl)cc3Cl)cc2CC(=O)O)cc1	?	8.6%	?	11.6µM*	?	?
CC(C)(C)OC(=O)C[C@@H]1C/C=C\C[C@H](CC(=O)N(CCO)Cc2ccccc2)C(=O)N[C@@H](Cc2c[nH]c3ccccc23)COC1=O	i	0.1%	-4.0%	2.4%	i	8.0%
O=C(Nc1ccc2c(c1)CCC2)c1cc(S(=O)(=O)Nc2ccc(F)cc2)c(Cl)cc1Cl	18.4µM*	13.5%	?	?	?	?
CC(C)(C)C(C(=O)NC1CCCC1)N1CCN(c2ncccc2C#N)CC1 (centres undefined)	i	/	0.0%	/	i	4.9%
C=C(C)CSc1cc(C)c(C#N)c2nc3ccccc3n12	i	?	-7.7%	5.8µM*	i	-5.4%
CC1CCCN(C(=O)CSc2c3c(nc4cc(Cl)ccc24)CCCC3)C1 (centres undefined)	i	/	/	/	i	/
O=C(CCN1C(=O)c2ccccc2C1=O)N1CCN(Cc2ccc(Cl)cc2Cl)CC1	14.6µM*	5.5%	1.2%	16.0%	i	1.5%
Cn1c(SCc2cccc([N+](=O)[O-])c2)nc2ccccc2c1=O	2.59µM*	11.0%	?	?	?	?
COc1cc(C(=O)N/N=C/c2ccccn2)cc(OC)c1OC	?	18.4µM*	?	20.6µM*	18.4µM*	?
O=C(Oc1c(Cl)cc(Cl)c2cccnc12)N1CCOCC1	i	0.1%	-6.9%	2.5%	i	-11.6%
CN1CCN(c2ccc(CNC(=O)C3(C)Cc4c(-c5ccccc5)ccnc4O3)cc2)CC1 (centres undefined)	i	/	-8.3%	/	i	-16.4%
CC(C)c1ccc(NC(=S)NC2CCN(Cc3ccccc3)CC2)cc1	20.6µM*	?	?	28.4%	?	?
N#C/C(=C\c1ccc([N+](=O)[O-])o1)c1nc2ccccc2[nH]1	i	?	5.8µM*	3.66µM*	13µM*	5.8µM*
N#CC1=C(Nc2ccccc2)SC=C(c2ccccc2)N=C1N1CCOCC1	i	?	-1.4%	?	i	0.2%
CCN(CCNCC(O)COc1ccccc1C(C)C)c1cccc(C)c1 (centres undefined)	?	-3.1%	20.6µM*	?	i	18.4µM*
CCN1C(=O)C2(C(C(=O)c3cc4ccccc4o3)=C(O)C(=O)N2CCCN2CCOCC2)c2ccccc21 (centres undefined)	i	-16.6%	9.6%	-3.0%	i	7.8%
CN(C)S(=O)(=O)N1CCC(Oc2ccc(C(=O)N3C[C@@H]4CCC[C@H]3C4)cc2)CC1	9.2µM*	4.2%	1.4%	5.4%	i	-1.0%
COc1cccc(C(=O)N2c3cc(C)ccc3OCC2C(C)(C)C)c1 (centres undefined)	i	-2.4%	?	2.4%	i	16.3%
c1ccc(-c2ccc(-c3nc(-c4ccccn4)no3)cc2)cc1	8.2µM*	1.0%	10µM*	-1.4%	13µM*	12.6µM*
COc1cccc(/C=N/NC(=O)c2c(C)nc3ccc(Br)cn23)c1O	i	0.651µM*	?	-12.3%	?	?
Cc1cccc(N2CCN(C(=O)c3ccc(S(=O)(=O)N(C)c4ccccc4)cc3)CC2)c1C	23.1µM*	10.3µM*	?	5.17µM*	?	7.31µM*
COc1cc(-c2noc(C)c2/C=C/c2cccc([N+](=O)[O-])c2)cc(OC)c1OC	5.8µM*	?	2.31µM*	?	2.91µM*	3.66µM*
Nc1n[nH]c2cccc(Cl)c12	i	5.7%	-1.3%	?	i	-0.2%
C[C@H](CO)N1C[C@H](C)[C@@H](CN(C)S(=O)(=O)c2ccccc2)Oc2c(NC(=O)C3CCCCC3)cccc2C1=O	i	?	-2.9%	1.0%	i	-6.8%
